LT uptake inh = qHTS Assay for Anthrax Lethal Toxin Internalization. Potency, µM (series often up to 40 µM), without a hit: at the top dose activity change, negative = inhibition, most hits filed as inhibitors. actives 0.67% (n = 70,000). Cells, anthrax lethal toxin internalization, FRET ratio (460/530); also: % is scaled to controls: 0 for no effect and ±100 for the full control effect; nearly all actives have a fitted effect of over 50% in size
AmpC nodet inh = Promiscuous and Specific Inhibitors of AmpC Beta-Lactamase (assay without detergent) | P00811 | AmpC nitrocefin hydrolysis, absorbance 480 nm, no detergent | actives 1.8% (n = 71,000) | AID 585, 2007 | Potency, µM (doses to about 28.7 µM), for inactives: top-dose activity change, negative = inhibition; also: % of control where 0% means no effect
Target sequence (P00811 whole entry, looked up): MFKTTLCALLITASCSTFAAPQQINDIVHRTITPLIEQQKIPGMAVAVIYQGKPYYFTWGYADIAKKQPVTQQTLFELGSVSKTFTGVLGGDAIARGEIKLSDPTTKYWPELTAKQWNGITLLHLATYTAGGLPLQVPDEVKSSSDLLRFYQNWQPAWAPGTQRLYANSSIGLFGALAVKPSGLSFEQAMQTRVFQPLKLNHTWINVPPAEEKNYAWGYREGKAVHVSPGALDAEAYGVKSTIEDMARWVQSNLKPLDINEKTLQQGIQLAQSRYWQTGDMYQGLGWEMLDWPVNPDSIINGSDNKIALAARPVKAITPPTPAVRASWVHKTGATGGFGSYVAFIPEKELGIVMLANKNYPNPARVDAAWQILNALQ
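AmpC in 20 mM phosphate buffer pH 7.0 was preincubated 15 min at room temperature with compounds. Nitrocefin (800 uM stock) was then added and hydrolysis followed at 480 nm every 20 s for 4 min.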
AmpC det inh = Promiscuous and Specific Inhibitors of AmpC Beta-Lactamase (assay with detergent); P00811; purified AmpC, nitrocefin hydrolysis with detergent; Potency, µM (titrated, usually from 28.7 µM), for inactives: top-dose activity change, negative = inhibition; actives 0.09% (n = 71,000); AID 584, 2007; active = well fitted curve in the direction sought with a large enough effect; inconclusive = small, poorly fitted or top-dose-only effect; also: % is scaled to controls: 0 for no effect and ±100 for the full control effect
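E. coli AmpC (5.3 nM) in 20 mM phosphate pH 7.0 with 0.01% Triton X-100, preincubated 15 min RT with compound; nitrocefin (2 uL of 800 uM stock) hydrolysis followed by 480 nm absorbance every 20 s over 4 min.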
Prx2 Sm inh = Schistosoma Mansoni Peroxiredoxins (Prx2); Schistosoma mansoni peroxiredoxin 2 (Prx2); S. mansoni Prx2 activity coupled to TGR/GSH (TGR is thioredoxin glutathione reductase), NADPH fluorescence loss, qHTS; Potency, µM; actives 0.07% (n = 65,000); AID 448, 2006
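Enzyme mix: 100 uM NADPH, 25 nM TGR, 700 uM GSH, 50 nM Prx2 in 100 mM phosphate pH 7.4, 10 mM EDTA, 0.01% Tween-20. 15 min RT with compound; NADPH/GSH added, H2O2 starts reaction; NADPH fluorescence read 8 min.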
* hit, by the source's call; ? = inconclusive; . = no result given; [ ] = another dose, or the depositor's remark. In the library only some 2.6% were active in any assay of this set; here they are far more common. Unless noted, calls follow the shape of the full dose curve. Potency is read from the fitted curve at half-maximal effect.

SMILES	LT uptake inh	AmpC nodet inh	AmpC det inh	Prx2 Sm inh
O=C1CC(O)(C(F)(F)F)Oc2c1ccc1ccccc21 (stereo not given)	10µM*	-21%	0%	.
CCN(C(=O)c1cnc(N2CCN(c3ncccn3)CC2)c2ccccc12)c1cccc(Cl)c1	16µM*	95%	-4%	>57
Cc1ccc2c(c1)NC(=O)C(CC(=O)NCCCN1CCCC1)O2 (stereo not given)	-5%	4µM*[single pt active]	9%	>57
O=C(Cn1cc(C(=O)c2cccs2)c2ccccc21)NCc1ccc2c(c1)OCO2	?	2µM*[single pt active]	14%	>57
COc1cccc(-c2cncnc2NCc2ccccc2)c1	?	13µM*	10µM*	>57
COC(=O)C1=C(C)N(Cc2ccccc2)C2=C3C(=O)OCCC3[C@@](O)(C(=O)OC)C(=O)N2C1c1ccccc1 (stereo not given in full)	-1%[8 µM]	.	.	.
CCn1cc(C(=O)NCc2ccc3c(c2)OCO3)c(=O)c2cc(S(=O)(=O)N3CCOCC3)ccc21	?	100%	-1%	>57
C[C@@]12CC[C@H]3[C@@H](CC=C4C[C@H](OS(=O)(=O)O)CC[C@]43C)[C@H]1CCC2=O	?	5%	-1%	>57
N#Cc1cccc(NC(=O)NCCc2c[nH]c3ccccc23)c1	13µM*	4µM*[single pt active]	13%	>57
CCc1cc2c(nc1CC)CCN(CC/C(C)=N/O[C@@H]1O[C@H](COC(C)=O)[C@H](OC(C)=O)[C@H](OC(C)=O)[C@H]1OC(C)=O)C2	-10%[1.6 µM]	.	.	.
COc1ccc(OC)c(NC(=O)Nc2nnc(N3CCC(C)CC3)s2)c1	?	4µM*[single pt active]	11%	>57
O=C(NCCN1CCN(C(=O)NC2CCCCC2)CC1)NC1CCCCC1	-4%	12%	-6%	>57
CN(C)CC(CN(C)C)c1ccccn1	-2%[8 µM]	-3%[5.75 µM]	-6%[5.75 µM]	>57
Nc1nc(N2CCCCC2)nc2ccccc12	20µM*	18%	-7%	>57
O=C(Cn1ncc2c1-c1ccccc1OC2)N(Cc1ccco1)C1CCCCC1	-11%	81%	11%	>57
CN(C)c1nc(N)c(C(=O)Nc2cccnc2)nc1Cl	7%	.	.	.
O=C(O)C1C(C(=O)O)C(C(=O)O)C1C(=O)O (stereo not given)	11%[8 µM]	7%[5.75 µM]	-2%[5.75 µM]	>57
COC(=O)N1CCC2(CCCN(Cc3nccs3)C2)CC1	16%	98%	-3%	>57
CC(C)Cc1cc(C(=O)Nc2sc3c(c2C#N)CCCC3)no1	7.9µM*	4µM*[single pt active]	12%	>57
CC(=O)N1CCN(c2ccc(NC(=O)c3ccc(C(C)(C)C)cc3)cc2)CC1	10µM*	123%	7%	>57
CCCN(CCC)CCNC(=O)CS(=O)Cc1nc(-c2ccc(C)cc2)oc1C (stereo not given)	11%	25%	-3%	>57
NS(=O)(=O)c1ccc(NC(=O)CCC2CCCCC2)cc1	-22%	7.9µM*	9%	.
CCOC(=O)N1CCN(C(=O)CS(=O)Cc2nc(-c3ccc(C)cc3)oc2C)CC1 (stereo not given)	-16%	109%	12%	>57
COCCCNC(=O)c1cc2c(-c3ccc(Cl)cc3)nn(C)c2s1	-14%	143%	6%	>57
Cc1nn(-c2ccccc2)c2nc(N)c(C#N)c(-c3ccc(F)cc3)c12	5µM*	3%	0%	.
O=C(O)c1ccc2cc(-c3ccc(O)c(C45CC6CC(CC(C6)C4)C5)c3)ccc2c1	10µM*	.	.	.
O=C1CC(c2ccc(S(=O)(=O)NCc3ccccc3)cc2)CN1 (stereo not given)	-8%	4µM*[single pt active]	14%	>57
CCOC(=O)N1CCN(c2c(NCc3ccccn3)c(=O)c2=O)CC1	-14%	4µM*[single pt active]	15%	>57
COc1ncc2ncc(=O)n(C[C@H]3CCCO3)c2n1	2%	8%	0%	>57
COc1ccc2[nH]cc(CCNc3ncncc3-c3ccccc3C)c2c1	10µM*	11%	-4%	>57

From PubChem BioAssay
